EBV gp42 block = EBV gp42 inhibition | Q1HVG2 | Fluorescence polarization binding assay, mP read-out | inhibition, % (tested at 21.74 µM) | hit rate 0.42% among 220,000 | AID 1085; in the data active = inhibition above about 50%
Target sequence (Q1HVG2 whole entry, looked up): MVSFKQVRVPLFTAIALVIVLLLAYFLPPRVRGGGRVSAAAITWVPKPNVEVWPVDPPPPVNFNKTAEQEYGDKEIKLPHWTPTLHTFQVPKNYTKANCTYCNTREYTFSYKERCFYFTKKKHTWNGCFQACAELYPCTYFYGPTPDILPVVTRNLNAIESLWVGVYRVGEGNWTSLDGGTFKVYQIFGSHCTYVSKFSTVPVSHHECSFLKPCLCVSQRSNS
E coli Lon inh = inhibitors of E. coli Lon protease; inhibition, % at 7.94 µM; P0A9M0; AID 602123; purified E. coli Lon protease, fluorescence polarization; hit rate 0.42% among 360,000; in the data active = inhibition above about 13%, passing the limit was not always enough
BCLXL inh = blocks human Bcl-xL binding to Bim BH3 peptide; Q07817; GST-Bcl-xL / FITC-Bim BH3 peptide fluorescence polarization; inhibition, % at 10.9 µM; hit rate 0.7% among 320,000; AID 2129;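 active = inhibition above the mean of all tested compounds plus 3 SD, cutoff set per campaign, cut at about 30% in these data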;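 note: inhibitors lower millipolarization by displacing the labeled peptide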
Target sequence (Q07817 whole entry, looked up): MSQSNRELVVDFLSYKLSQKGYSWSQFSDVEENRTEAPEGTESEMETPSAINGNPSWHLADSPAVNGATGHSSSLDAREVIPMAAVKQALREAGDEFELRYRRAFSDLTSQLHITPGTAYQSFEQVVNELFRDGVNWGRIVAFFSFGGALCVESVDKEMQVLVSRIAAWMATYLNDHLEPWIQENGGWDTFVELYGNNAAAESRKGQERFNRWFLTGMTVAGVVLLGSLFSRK
GLD-1 RNA inh = GLD-1-TGE RNA interaction inhibition (C. elegans). inhibition, % at 5.96 µM. hit rate 0.44% among 320,000. purified GLD-1 + fluorescein TGE RNA, fluorescence polarization;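 active = percent inhibition above a per-plate cutoff, the plate mean of test compounds plus 3 SD, cut at about 30% in these data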
MEX-5 binding = C. elegans MEX-5 TCR-2 RNA binding activity. MEX-5/FITC-TCR2 RNA binding, fluorescence polarization; stronger effect = lower value. Q9XUB2. AID 1832. activity score (negative = inhibition of binding), % at 10 µM. hit rate 0.38% among 300,000;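 active = inhibition past about -25% in most replicates, and total fluorescence under double the plate's negative control median, limit read from the data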
Each line names hits and unclear results; the compound was inactive in the other large screens. Hits are enriched below; roughly 1.3% of the tested compounds scored in any of these assays.

Cc1c(NC(=O)NC(=O)c2ccc(F)cc2)c(=O)n(-c2ccccc2)n1C	none
COc1ccc(C(=O)N2CCCC(C(=O)O)C2)c2ccccc12 (stereo unspecified)	none (no result: EBV gp42 block)
O=C(O)c1ccc(N2C(=O)/C(=C/c3ccc(-c4ccc([N+](=O)[O-])cc4)o3)C=C2c2ccccc2)cc1	EBV gp42 block 81.8
Cc1ccc2[nH]c(=O)c(CN(Cc3cccnc3)Cc3nnnn3CC3CCCO3)cc2c1 (stereo unspecified)	none
Cc1nc2c(c(=O)n1CCC1=CCCCC1)c1nc3ccccc3nc1n2/N=C/c1ccco1	BCLXL inh 39
CC1(C)C(C=C(Cl)Cl)C1C(=O)N/N=C/c1ccccc1F (stereo unspecified)	none (no result: EBV gp42 block)
O=C(O)c1cccc(-n2cccc2/C=C2/NC(=O)N(c3ccc(Cl)cc3)C2=O)c1	EBV gp42 block 94.7 (no result: BCLXL inh, GLD-1 RNA inh, MEX-5 binding)
Brc1ccc(NC2=Nc3ccccc3CC2)cc1	BCLXL inh 41.0
O=[N+]([O-])c1cc(-c2ccc(/C=N/n3cnnc3)o2)ccc1Cl	MEX-5 binding -39.8 (no result: EBV gp42 block)
O=c1[nH]c2cc3c(cc2cc1CN(CCCO)Cc1nnnn1Cc1ccc(F)cc1)OCO3	BCLXL inh 33
COc1ccc(N=CC2=C(Nc3ccc(OC)cc3)c3c(C)nn(-c4ccccn4)c3CC2)cc1	BCLXL inh active, GLD-1 RNA inh active (no result: EBV gp42 block, E coli Lon inh, MEX-5 binding)
Cc1ccc(C)c(S(=O)(=O)N2CCCOC2CNC(=O)C(=O)NCc2ccccn2)c1 (stereo unspecified)	none (no result: EBV gp42 block)
C/C(=N/OC(=O)c1ccc(C)cc1)c1cccs1	none
CCN1/C(=C/C=C/C=C/c2sc3ccccc3[n+]2CC)Sc2ccccc21	BCLXL inh 128 (no result: E coli Lon inh)
Cc1cccc(NC(=O)CCc2ccc(S(=O)(=O)NC3CCCCC3)cc2)c1	none
O=[N+]([O-])c1ccc(N=Nc2ncc[nH]2)cc1	MEX-5 binding -32 (no result: EBV gp42 block, BCLXL inh, GLD-1 RNA inh)
CCn1c(SC(C)C(=O)O)nc2sc3c(c2c1=O)CCC3 (stereo unspecified)	EBV gp42 block 52 (no result: MEX-5 binding)
CC(C)[C@H](NC(N)=O)C(=O)Nc1ccc(F)c(Cl)c1	none
CC(C)Cc1nc(N2CCN(C(=O)C(C)C)CC2)c(C#N)c2c1CCC2	none
Nc1nc2ccc(Cl)cc2cc1C(=O)NCc1ccc(Oc2ccccc2)cc1	none (no result: EBV gp42 block, BCLXL inh, GLD-1 RNA inh, MEX-5 binding)
N=c1oc2cc(O)ccc2cc1C(=O)Nc1ccccn1	EBV gp42 block 77 (no result: E coli Lon inh, MEX-5 binding)
CCOc1ccc(NC(=O)c2cc3c(C)nc4ccccc4c3o2)cc1	EBV gp42 block 55
CCN1/C(=C/C=C/C=C/C=C/c2sc3ccccc3[n+]2CC)Sc2ccccc21	none (no result: EBV gp42 block)
O=C1NC(=Nc2ccccc2)/C(=C/c2ccco2)S1	BCLXL inh 42
Cc1ccc(C)c(N2N=C(C(=O)N(CC(C)C)c3c(N)n(Cc4ccccc4)c(=O)[nH]c3=O)CCC2=O)c1	GLD-1 RNA inh 61.3 (no result: EBV gp42 block)
N#C/C(=C/c1ccc(F)cc1)c1nnc(NC(=O)c2ccccc2)s1	none
Cc1cc(C)cc(OCC(=O)NCCc2nc3ccccc3[nH]2)c1	BCLXL inh 47
Cc1c(C(=O)OC(C)C)sc(NC(=O)c2cnccn2)c1C(=O)OC(C)C	none (no result: EBV gp42 block, BCLXL inh, GLD-1 RNA inh, MEX-5 binding)
Cc1ccc(CNc2ccc3c(c2)OCO3)c(C)c1	BCLXL inh 127 (no result: E coli Lon inh)
Cc1cccn2c(=O)c3cc(C(=O)NCCCn4ccnc4)n(C)c3nc12	BCLXL inh 44.4
CC(C)Oc1ccc(-c2nn(-c3ccccc3)cc2/C=c2\sc3ncnn3c2=O)cc1	EBV gp42 block 74.5 (no result: E coli Lon inh, MEX-5 binding)
COc1ccc(C2CC(c3ccccc3)n3nc(NC(=O)c4cccs4)nc3N2)cc1 (stereo unspecified)	EBV gp42 block 69
CCCCOc1ccc(C2OC34CCCCC3C(C#N)(C#N)C2(C#N)C(=N)O4)cc1 (stereo unspecified)	BCLXL inh 136.9, GLD-1 RNA inh 91.5 (no result: MEX-5 binding)
Cc1ccc(N=C2NC(=O)S/C2=C\c2ccco2)cc1	none
O=C1c2ccccc2S(=O)(=O)c2cc(N3CCc4ccccc4C3)ccc21	BCLXL inh 39 (no result: EBV gp42 block, E coli Lon inh)
CC[n+]1c(/C=C/Nc2ccccc2)sc2ccccc21	none
COc1ccc(C(=O)CC(=O)C(=O)Nc2ccc(C)c(Cl)c2)cc1	none (no result: EBV gp42 block)
CCN1/C(=C/C=C/c2sc3ccccc3[n+]2CC)Sc2ccccc21	BCLXL inh active, MEX-5 binding inconclusive (no result: EBV gp42 block)
O=C1CCCC2=C1C(c1ccc(Br)cc1)c1c([nH]c(=S)[nH]c1=O)N2 (stereo unspecified)	BCLXL inh 33.8
COc1cc(C(O)P(=O)(OC2CCCCC2)c2ccc(N(C)C)cc2)cc(OC)c1OC (stereo unspecified)	none

Screening results: PubChem BioAssay, several laboratories
